{
  "source": "PubChem BioAssay (EPA / NIEHS)",
  "note": "The source made the active and inactive calls. The calls were made as follows: active = hit-call score of the fitted dose curve at least 0.9, where 1 is the maximum; inactive = score below 0.9.",
  "data": [
    {"assay": "ATG_GATA_CIS: Attagene CIS-FACTORIAL HepG2 Assay for human GATA Binding Protein (AID 2282944)", "conditions": "HepG2 GATA cis-element reporter, Attagene multiplex mRNA; actives raise or lower the signal", "experimental": "ATG_CIS is a cell-based, multiplexed-readout assay that uses HepG2, a human liver cell line, with measurements taken at 24 hours after chemical dosing in a 24-well plate.ATG_GATA_CIS is one of 52 assay component(s) measured or calculated from the ATG_CIS assay. It is designed to make measurements of mRNA induction, a form of inducible reporter, as detected with fluorescence intensity signals by Reverse transcription polymerase chain reaction (RT-PCR) and Capillary electrophoresis technology.Data from the assay component ATG_GATA_CIS was analyzed into 1 assay endpoint. This assay endpoint, ATG_GATA_CIS, was analyzed with bidirectional fitting relative to DMSO as the negative control and baseline of activity. Using a type of inducible reporter, measures of mRNA for gain or loss-of-signal activity can be used to understand the reporter gene at the transcription factor-level as they relate to the gene GATA1. Furthermore, this assay endpoint can be referred to as a primary readout, because this assay has produced multiple assay endpoints where this one serves a reporter gene function. To generalize the intended target to other relatable targets, this assay endpoint is annotated to the dna binding intended target family, where the subfamily is GATA proteins.\nHuman liver HepG2 cells are transiently transfected with multiple reporter transcription units (MRTUs) in 6-well plates using FuGene 6 reagent (Roche; 3 ml FuGene/1 mg DNA). The MRTU constructs are regulated by a cis-regulating element (promoter). […] A major difference between the CIS and TRANS system is that in CIS activities of endogenous TFs are measured, whereas the TRANS assay evaluates changes in activities of exogenous, chimeric NR-Gal4 proteins. […] At the end of 24 hour incubation, total RNA was isolated using TriZol reagent (Invitrogen). The isolated RNA is then reverse-transcribed using oligo(dT) primer and Mo-MLV reverse transcriptase (Invitrogen) with DNAse I (Ambion) treatment for 30 min. The one-tenth of the produced cDNA was amplified by PCR using Taq DNA polymerase (Invitrogen) and two reporter sequence-specific primers. The PCR products were fluorescently labeled by primer extension with 6-arboxyfluorescein (6-FAM) 5'-labeled reporter sequence-specific primer (2 min at 95 C, 20 s at 68 C and 10 min at 72 C) and these products were digested with 5U of HpaI (New England Biolabs) for 2h at 37 C. The fragments were purified using Qiaquick PCR columns (Qiagen), analyzed on an ABI 3130xL genetic analyzer (Applied Biosystems) with peak positions identified by using a set of X-rhodamine (ROX)-labeled MapMarker1000 molecular weight standards (BioVentures). The raw capillary electrophoresis data was processed using Attagraph software (Attagene).", "values": [
      {"smiles": "CCCCC1CCCCC(=O)O1", "note": "(stereo not given)", "outcome": "inactive"},
      {"smiles": "C=CC(C)(CCC=C(C)C)OC(=O)CC", "note": "(stereo not given)", "outcome": "inactive"},
      {"smiles": "CC(=O)CC(=O)N(C)C", "outcome": "inactive"},
      {"smiles": "CC(C)(C)c1cc(CCC(=O)OCCSCCOC(=O)CCc2cc(C(C)(C)C)c(O)c(C(C)(C)C)c2)cc(C(C)(C)C)c1O", "outcome": "inactive"},
      {"smiles": "NC(=O)NC(N)=O", "outcome": "inactive"},
      {"smiles": "CC(=O)Nc1cc(S(=O)(=O)O)cc2cc(S(=O)(=O)O)c(N=Nc3ccccc3)c(O)c12", "outcome": "inactive"},
      {"smiles": "CCOC(=O)CC1(C)OCC(C)O1", "note": "(stereo not given)", "outcome": "inactive"},
      {"smiles": "CCC(CC)CO", "outcome": "inactive"},
      {"smiles": "N=C1N=C(N)c2ccccc21", "outcome": "inactive"},
      {"smiles": "CCCCN(CCO)CCO", "outcome": "inactive"},
      {"smiles": "CC(=N[Si](C)(C)C)O[Si](C)(C)C", "outcome": "inactive"},
      {"smiles": "CCOC(=O)CC(C)C", "outcome": "inactive"},
      {"smiles": "CC(=O)OCC=C(C)CCC=C(C)CCC=C(C)C", "AC50": "167 µM (active)"},
      {"smiles": "NC(=O)c1c(Cl)cccc1Cl", "outcome": "inactive"},
      {"smiles": "CC(C)N(c1ccccc1)C(C)C", "outcome": "inactive"},
      {"smiles": "N#CCCCC(C#N)CCC#N", "note": "(stereo not given)", "outcome": "inactive"},
      {"smiles": "CC(C)(O)CCc1ccccc1", "outcome": "inactive"},
      {"smiles": "C=C(C)C(=O)OCCC(C)OC(=O)C(=C)C", "note": "(stereo not given)", "outcome": "inactive"},
      {"smiles": "Nc1ccc(O)c(N)c1", "outcome": "inactive"},
      {"smiles": "CC1(C)CC(=O)CC(C)(C)N1", "outcome": "inactive"},
      {"smiles": "C=CCOC(=O)/C=C\\C(=O)OCC=C", "outcome": "inactive"},
      {"smiles": "CCc1cccc(O)c1", "outcome": "inactive"},
      {"smiles": "CC1=C(C=O)C(C)(C)CCC1", "outcome": "inactive"},
      {"smiles": "CCC(C)COC(=O)CC(C)C", "note": "(stereo not given)", "outcome": "inactive"},
      {"smiles": "CC(=O)CCC(=O)O", "outcome": "inactive"},
      {"smiles": "CC(C)(CO)CO", "outcome": "inactive"},
      {"smiles": "CCOC(=O)COC(=O)c1ccccc1C(=O)OCC", "outcome": "inactive"},
      {"smiles": "CN(C)C(=O)Nc1ccccc1", "outcome": "inactive"},
      {"smiles": "N#CCCNCCC#N", "outcome": "inactive"},
      {"smiles": "CC(=O)c1ccc(C)cc1", "outcome": "inactive"},
      {"smiles": "C1=COCCC1", "outcome": "inactive"},
      {"smiles": "CCNC(=S)NCC", "outcome": "inactive"},
      {"smiles": "NCCN1CCNCC1", "outcome": "inactive"},
      {"smiles": "CCCCCCCCCCCCOC(C)=O", "outcome": "inactive"},
      {"smiles": "CC=CC(=O)C1=C(C)C=CCC1(C)C", "outcome": "inactive"},
      {"smiles": "C[C@H](CCC(=O)O)[C@H]1CC[C@H]2[C@@H]3CC[C@@H]4C[C@H](O)CC[C@]4(C)[C@H]3CC[C@]12C", "outcome": "inactive"},
      {"smiles": "C=CC(C)CCCC(C)(C)O", "note": "(stereo not given)", "outcome": "inactive"},
      {"smiles": "CC(O)COCC(C)O", "note": "(stereo not given)", "outcome": "inactive"},
      {"smiles": "CC(C)CCOC(=O)CC(C)C", "outcome": "inactive"},
      {"smiles": "COc1ccc(OC)cc1", "outcome": "inactive"}
    ]}
  ]
}
